Here are results for 85 compounds from publication PMC4336329 (PLoS ONE, 2015).

About 14,000 (4.5%) of roughly 310,000 compounds showed an effect of 50% or more. The effect is printed as a negative number. Many of the other results were omitted from the sample, so strong results are more common in it than they were.
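Note: peak tail current of the secondary pulse compared with the same well before compound.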

In this test the target is human ether-à-go-go-related gene (hERG) potassium channel (human, UniProt Q12809). Put plainly: primary screen, population patch clamp on CHO cells stably expressing hERG; higher = less effect of the substance.
human ether-à-go-go-related gene (hERG) potassium channel, sequence (Q12809 whole entry, looked up): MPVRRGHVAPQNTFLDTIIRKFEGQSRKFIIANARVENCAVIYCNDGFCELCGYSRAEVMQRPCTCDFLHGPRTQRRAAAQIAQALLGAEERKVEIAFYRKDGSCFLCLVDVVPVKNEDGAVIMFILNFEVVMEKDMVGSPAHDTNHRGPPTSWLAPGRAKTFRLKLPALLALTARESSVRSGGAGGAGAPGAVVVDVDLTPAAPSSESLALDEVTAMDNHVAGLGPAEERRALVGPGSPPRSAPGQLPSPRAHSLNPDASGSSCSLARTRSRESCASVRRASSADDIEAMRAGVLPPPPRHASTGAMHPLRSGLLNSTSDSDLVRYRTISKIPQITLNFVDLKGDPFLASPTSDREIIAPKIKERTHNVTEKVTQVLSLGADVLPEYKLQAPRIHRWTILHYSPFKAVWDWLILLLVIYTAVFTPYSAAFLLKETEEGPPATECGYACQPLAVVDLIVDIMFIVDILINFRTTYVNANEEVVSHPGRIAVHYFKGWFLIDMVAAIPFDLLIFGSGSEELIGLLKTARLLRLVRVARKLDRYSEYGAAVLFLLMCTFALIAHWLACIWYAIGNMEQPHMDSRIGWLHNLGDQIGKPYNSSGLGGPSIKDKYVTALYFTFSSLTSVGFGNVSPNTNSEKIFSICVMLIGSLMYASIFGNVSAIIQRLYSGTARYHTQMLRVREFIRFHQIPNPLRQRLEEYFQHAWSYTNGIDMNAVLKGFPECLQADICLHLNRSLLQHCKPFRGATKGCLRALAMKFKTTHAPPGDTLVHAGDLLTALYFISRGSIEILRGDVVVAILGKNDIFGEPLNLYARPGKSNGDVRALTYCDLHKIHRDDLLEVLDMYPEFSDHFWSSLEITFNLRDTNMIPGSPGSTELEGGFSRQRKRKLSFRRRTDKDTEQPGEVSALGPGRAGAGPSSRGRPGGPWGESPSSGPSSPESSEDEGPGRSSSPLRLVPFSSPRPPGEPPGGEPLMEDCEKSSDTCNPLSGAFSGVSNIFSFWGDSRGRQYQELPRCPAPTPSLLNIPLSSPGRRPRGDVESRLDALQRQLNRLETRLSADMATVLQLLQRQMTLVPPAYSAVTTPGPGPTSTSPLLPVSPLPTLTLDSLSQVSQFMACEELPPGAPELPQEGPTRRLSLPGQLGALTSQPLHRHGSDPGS
On to `Cc1ccc(NC(=S)N(C)C)cc1C`, for which the “hERG current change (%, negative = inhibition) at 10uM” value was found to be -4.6%.
The same measure for `Cc1ccc(S(=O)(=O)NCCSc2ccccc2)cc1[N+](=O)[O-]`: -0.246%; for `Cc1ccc(SCC(=O)OCC(=O)N(C)C2CCS(=O)(=O)C2)cc1C` (stereo not shown): -11.5%; for `Cn1c(O)c(N=NC(=O)c2ccccc2O)c2ccccc21`: 13.6%.
The same measure for `Cc1ccc(C)c(NC(=O)COc2cccc3c2CCN(Cc2ccccc2)C3=O)c1`: -10.1%; for `O=C(O)Cc1ccc(NC(=O)c2cnccn2)cc1`: 26.1%; for `COc1ccc(-c2cc3nc(C)c(CCC(=O)NC(C)CCc4ccco4)c(C)n3n2)c(OC)c1` (stereo not shown): -62%.
The same measure for `O=C(NCCN1CCOCC1)C(=O)NCc1ccco1`: 19.5%; for `CCOC(=O)c1sc(NC(=S)NC(=O)C2CCCC2)cc1C`: 7.72%.
On to `O=C(COc1ccc(-c2nnco2)cc1)Nc1c(F)cccc1F`, for which the “hERG current change (%, negative = inhibition) at 10uM” value is 0.851%.
For `COC(=O)c1ccc(CNCC(O)COc2ccc(-c3ccccc3)cc2)cc1` (stereo not shown) the value was 13.1%.
On to `Cc1ccc(N2C(=O)c3cccc4c(C(=O)O)ccc(c34)C2=O)cc1`, for which the “hERG current change (%, negative = inhibition) at 10uM” value came out at 8.57%.
On to `O=C(NCCCN1CCN(c2ccccc2)CC1)Nc1ccccc1C(F)(F)F`, for which the “hERG current change (%, negative = inhibition) at 10uM” value was -49.3%.
The same measure for `Cc1nc2cc(C(F)(F)F)ccc2n1C1CCN(CC(=O)N2CCCC2)CC1`: -13.1%; for `COc1ccc(OCC(NS(=O)(=O)c2ccc(-n3cnnn3)cc2)C(C)C)cc1` (stereo not shown): -52.2%.
The same measure for `COCCCN(C(=S)Nc1cccc(Cl)c1)C(C)c1ccncc1` (stereo not shown): -17.3%.
For `CCOc1ccc(-c2nnc3ccc(SCc4ccc(C(=O)OC)o4)nn23)cc1` the value was -24.4%; for `c1csc(CNc2ncnc3sccc23)c1`, -20.3%.
`Nc1nc(CN2CCN(c3ccccn3)CC2)nc(Nc2ccc(F)cc2)n1`: the “hERG current change (%, negative = inhibition) at 10uM” value is recorded as -67.4%.
For `COC(=O)c1cc2n(n1)CCN(Cc1ccc(C)cc1)C2=O` the value was 1.46%.
The same measure for `COc1ccc2c(N)c(C(=O)NN)[nH]c2c1`: 2.16%.
Consider `O=C(Cn1c(-c2cscn2)nc2ccccc21)Nc1ccc(Cl)cc1`, for which the “hERG current change (%, negative = inhibition) at 10uM” value was -7.59%.
The same measure for `CCOc1ccc(OCCOC(=O)C2CCN(S(=O)(=O)c3ccc(C)c(C)c3)CC2)cc1`: -22.4%; for `CCOC(=O)c1cccc(NC(=O)c2cccs2)c1`: -13.1%.
The same measure for `O=C(Cc1ccccc1)Nc1ccc(C(=O)NCc2ccccc2)cc1`: 11.2%; for `CC(=O)c1ccc(NC(=S)N2CCN(C(=S)Nc3ccc(C(C)=O)cc3)C(C)C2)cc1` (stereo not shown): 20.6%.
For `COC(=O)c1cc(Br)c(=O)n(CCc2ccc(F)cc2)c1` the value was -24.9%; for `C[C@H](C(=O)NCc1ccccc1)C(=O)c1ccccc1`, 18%.
As to `COc1ccc(S(=O)(=O)CCC(=O)N(C)c2ccc(OC)cc2OC)cc1`, the “hERG current change (%, negative = inhibition) at 10uM” value was -12.8%.
For `O=S(=O)(NCc1ccccc1)NCc1ccccc1F` the value was 7.69%.
For `O=C(CSc1nnc(Nc2ccccc2F)s1)Nc1cccc(S(=O)(=O)N2CCCCC2)c1` the value was -6.58%; for `CC1CCN(CC(O)COCCC23CC4CC(CC(C4)C2)C3)CC1.Cl` (stereo not shown), -51.5%.
The same measure for `Oc1ccc(N2CCN(Cc3ccc(OCCCN4CCCCC4)cc3)CC2)cc1`: 5.11%.
For `COc1cc(OC)c2ccc(=O)oc2c1C(CCN1CCCC(C)C1)c1ccc(N(C)C)cc1` (stereo not shown), the “hERG current change (%, negative = inhibition) at 10uM” value is recorded as -10.6%.
For `Cl.OCCCCNCc1cc(Br)ccc1OCc1ccccc1` the value was -61.8%.
The same measure for `CCCn1c(CN(C)Cc2ccccc2)nc2c1c(=O)n(C)c(=O)n2C`: -23.4%.
For `COc1ccc(NC(=O)CN2CCN(CC(=O)Nc3ccccc3Cl)CC2)c(OC)c1` the value was -78%.
`COc1ccc(/C=C/C(=O)NCC(=O)N/N=C/c2cccnc2)cc1`: the “hERG current change (%, negative = inhibition) at 10uM” value is listed as -14.9%.
Take `Cc1cc(-c2ccc(Cl)cc2)n2nc(C)cc2n1`: the “hERG current change (%, negative = inhibition) at 10uM” value was 4.45%.
For `CCOC(=O)N1CCN(C2CC(=O)N(c3ccc(C)cc3)C2=O)CC1` (stereo not shown) the value was 1.62%; for `CN1C(=O)CC(c2ccccc2)C1=O` (stereo not shown), 3.18%.
The same measure for `O=c1c2c(-c3cccs3)csc2ncn1-c1ccccc1`: -28.3%; for `CCc1noc(C)c1C(=O)Nc1nc(-c2cccs2)cs1`: -57%; for `CCCCn1nc(C(=O)N(CC)CC(=O)Nc2c(F)cccc2F)c2ccccc2c1=O`: -7.72%.
For `CC(C(=O)N1CCc2ccccc21)N1CCN(S(=O)(=O)c2cccs2)CC1` (stereo not shown) the value was -28.8%; for `COc1ccc(NC(=O)COC(=O)c2n[nH]c3ccccc23)c(OC)c1`, -4.2%; for `O=C(O)c1ccc(COCC(F)(F)C(F)F)o1`, 16%.
With `CCOc1nc(Nc2cc(Cl)ccc2OC)nc(OCC)n1`, the “hERG current change (%, negative = inhibition) at 10uM” value is reported as 19.7%.
The same measure for `Clc1ccc(C2CC(c3ccccc3)Nc3ncnn32)cc1` (stereo not shown): -64.4%; for `Cc1ccc(C)c(OCCCNC2CCCC2)c1C.O=C(O)C(=O)O`: -10.3%; for `Cc1ccc(-c2nnc(CCC(=O)NCC3C4CC5CC(C4)CC3C5)o2)s1` (stereo not shown): -6.1%.
For `CCn1c(=O)c(C(=O)NCc2cccnc2)c(O)c2ccccc21` the value was -56.4%.
For `O=C(Cn1nc(Cc2cccnc2)c2ccccc2c1=O)NCc1ccc2c(c1)OCO2` the value was -25.8%; for `CCN(CCn1cccn1)C(=O)c1cc(COc2ccc(F)c(F)c2)on1`, -96%.
In the case of `c1ccc(CSc2nnc3ccc(-c4ccncc4)nn23)cc1`, the “hERG current change (%, negative = inhibition) at 10uM” value is -58.3%.
For the compound `COc1cccc(C(=O)Nc2cc(=O)n(C)c(=O)n2C)c1OC`, the “hERG current change (%, negative = inhibition) at 10uM” value worked out at 13.1%.
The same measure for `Cc1c(C(=O)N/N=C/c2ccc(N(C)C)cc2)[nH]c2ccc(Cl)cc12`: 2.69%; for `COc1ccc(-c2cc(=[NH+]c3ccccc3)c3cc(C)ccc3o2)cc1.[O-][Cl+3]([O-])([O-])[O-]`: 24.8%.
`Cc1nn(CCOc2ccccc2)c(=O)n1-c1ccc(Cl)cc1`: the “hERG current change (%, negative = inhibition) at 10uM” value was determined as -3.66%.
For the compound `CCCCNC(=O)CCCCCNS(=O)(=O)c1ccc(OC)cc1`, the “hERG current change (%, negative = inhibition) at 10uM” value came out at 13.8%.
For `Cc1ccc(S(=O)(=O)NCCNC(C)c2ccc(Br)cc2)cc1` (stereo not shown) the value was -42.5%.
For `O=C(c1ccccc1)C1CCN(CC(=O)N2CCN(c3ccccc3)CC2)CC1` the value was -14.9%.
For `CN(CC(=O)NC1CCN(Cc2ccccc2)CC1)S(=O)(=O)c1ccc(Cl)cc1` the value was -40.2%; for `Cc1[nH]nc2c1C(c1ccsc1C)C(C#N)=C(N)O2` (stereo not shown), 2.25%.
Turning to `Cc1ccc(C2(C)NC(=O)N(CC(=O)N(Cc3ccccc3)C(C)(C)C)C2=O)cc1` (stereo not shown), the “hERG current change (%, negative = inhibition) at 10uM” value was -1.1%.
For `O=C(c1cc(-c2ccccc2)on1)N1CCCC1` the value was 9.39%.
For `COc1ccc(Cl)cc1NC(=O)CNc1ccccc1CN(C)C1CCCCC1` the value was -37.9%; for `COCCCn1c(SCC(=O)Nc2ccc(C(=O)OC)cc2)nc2ccccc2c1=O`, -25.6%.
For `CCOC(=O)[C@H]1[C@H]2COc3ccc(OC)cc3[C@@H]2N2C(=O)CN(Cc3ccc(F)cc3)C(=O)[C@@]12C` the value was -26.5%.
On to `N#Cc1ccc(CN2CCN(CC(=O)NCCc3ccc(Cl)cc3Cl)CC2)cc1`, for which the “hERG current change (%, negative = inhibition) at 10uM” value was -68.8%.
The same measure for `CCN(CC)CCCN(Cc1cc2cc3c(cc2[nH]c1=O)OCCO3)C(=O)Nc1ccc(F)cc1`: -61.6%; for `CN(Cc1cccnc1)C(=O)CNC(=O)c1ccc(Cl)cc1Cl`: -17.2%.
For `CCCC(=O)Nc1ccc(C(=O)COC(=O)C2CC2C)cc1` (stereo not shown) the value was 5.46%; for `CC(=O)c1cccc(NC(=O)CN2CCN(Cc3ccccc3)CC2)c1.Cl`, -10.9%; for `Cc1nn(C)c(C)c1S(=O)(=O)N1CCCC(C(=O)N2CCN(c3ccc(Cl)cc3)CC2)C1` (stereo not shown), -70.4%.
As for `CCOC(=O)N1CCN(Cc2cn[nH]c2-c2cccc3ccccc23)CC1`, the “hERG current change (%, negative = inhibition) at 10uM” value came out at -4.57%.
For `CCOC(=O)c1c2c3c(cccc3[nH]c1=O)C(=O)c1ccccc1-2` the value was 17.6%; for `CNCCCc1[nH]nc(N)c1C#N`, 4.22%.
Take `O=C(Cn1ncc2c([nH]c3ccccc32)c1=O)Nc1cccnc1`: the “hERG current change (%, negative = inhibition) at 10uM” value worked out at 10.3%.
For `COC(=O)c1[nH]c2ccccc2c1Sc1ccccc1`, the “hERG current change (%, negative = inhibition) at 10uM” value was 11.9%.
For `CCN(C(=O)COc1ncnc2sccc12)c1ccccc1` the value was 63.8%; for `Cc1ccc(-n2cccn2)c(CN2CCCC(C(=O)c3ccc4c(c3)OCO4)C2)c1` (stereo not shown), -77.2%; for `O=C(Cn1cc[n+](CC(=O)c2ccc(Cl)cc2Cl)c1)c1ccc(Cl)cc1Cl.[Br-]`, -61.5%.
For `OC(COc1ccc(Cl)cc1)CN1CCN(c2ccccn2)CC1` (stereo not shown) the value was -68%; for `COc1ccc(C[C@H]2CN3C(=NC[C@H]3Cc3ccccc3)N2CCNC(=O)CCC2CCCCC2)cc1`, -71.9%.
